The structures appear in SMILES notation. This is one part of the list. Active and inactive are the calls of the source.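 How the source made its calls: active means EC50 under a set limit for hydrogen peroxide production with the reducing agent DTT present; inactive means the rest.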

A short description of this test: compounds producing H2O2 with reducing agent – biochemical, 10-point concentration response, NIH library profiling, artefact control for MLSCN library redox annotation, dose response (AID 1234). The conditions noted are these: DTT-dependent redox cycling H2O2, phenol red-HRP absorbance; activation: H2O2 generation, at 50 µM, stronger effect = higher value.

On to `CCOC(=O)c1c(C)[nH]c2c1-c1ccccc1C(=O)C2=O`, for which the EC50 was 430 nM (active) and the activation was found to be 129%.

For orientation: EC50 means the concentration at which the effect is half-maximal.
